NPC1 promoter act: qHTS Assay for NPC1 Promoter Activators; Huh7 NPC1 promoter luciferase reporter, 24 h; Potency, µM (series often up to 9.22 µM), without a hit: at the top dose activation, usual class: activators; actives 2.4% (n = 320,000); AID 485313, 2010; also: % of control where 0% means no effect; nearly all actives have a fitted effect of over 60% in size
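Luciferase expression driven by the NPC1 promoter was measured in stably transfected Huh7 cells after a 24 h compound incubation, using a luciferase reagent and a luminescence read.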
SMN2 splice up: qHTS Assay for Enhancers of SMN2 Splice Variant Expression | HEK293 SMN2-luciferase splicing reporter, luminescence, 30-36 h | Potency, µM (highest dose often 46.1 µM), without a hit: top-dose activity change, positive = activation, hits mostly activators | actives 2.8% (n = 210,000) | AID 1458, 2008; also: % of control where 0% means no effect; nearly all actives have a fitted effect of over 55% in size
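qHTS luciferase splicing reporter: luminescence rises when SMN2 exon 7 is included in transfected HEK293 cells. Compound exposure lasted 30-36 h at 37C, with 4.5 mM final sodium butyrate as control, followed by a ONE-Glo read.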
Rab9 promoter act: qHTS Assay for Rab9 Promoter Activators | Potency, µM (series often up to 9.22 µM), inactives show top-dose activation, negative = inhibition, hits mostly activators | AID 485297, 2010 | actives 2.8% (n = 320,000) | Huh7 Rab9 promoter-luciferase reporter, luminescence, 24 h; also: % of control where 0% means no effect; nearly all actives have a fitted effect of over 60% in size
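Stable Rab9-luc Huh7, 1500 cells/well, 2 h settle; cmpd in DMSO, 24 h, 37 °C/5% CO2; luciferase reagent 10 min RT; luminescence.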
ELG1 repair inh: qHTS screen for small molecules that inhibit ELG1-dependent DNA repair in human embryonic kidney (HEK293T) cells expressing luciferase-tagged ELG1; HEK293T ELG1-luciferase reporter, luminescence, 16 h; DNA damage induced by 5-fluorouridine; Potency, µM (series often up to 46.1 µM), inactives show top-dose activity change, negative = inhibition, most hits filed as inhibitors; actives 2.3% (n = 330,000); AID 504467, 2011; also: % is scaled to controls: 0 for no effect and ±100 for the full control effect; nearly all actives have a fitted effect of over 55% in size
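Overnight (16 hr) co-exposure of 2,000 cells/well to 5-fluorouridine and compound at 37 °C preceded detection. Luciferase was quantified via ONE-Glo luminescence; loss of signal denotes inhibition.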
ELG1 genotox: qHTS screen for small molecules that induce genotoxicity in human embryonic kidney (HEK293T) cells expressing luciferase-tagged ELG1; HEK293T ELG1-luciferase reporter, luminescence, 16 h; Potency, µM (series often up to 46 µM), for inactives: top-dose activity change, positive = activation, usual class: activators; actives 1.3% (n = 330,000); AID 504466, 2011; also: % of control where 0% means no effect; nearly all actives have a fitted effect of over 60% in size
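16 hr compound incubation (37 °C, 5% CO2) of HEK293T cells carrying luciferase-tagged ELG1; luciferase then measured by ONE-Glo luminescence after 30 min at RT.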
FLuc modulator: qHTS profiling assay for firefly luciferase inhibitor/activator using purifed enzyme and Km concentrations of substrates (counterscreen for miR-21 project). AID 588342, 2011. purified FLuc, Km substrates, luminescence inhibition. actives 6.9% (n = 360,000). Potency, µM (series often up to 57.5 µM), inactives show at the highest dose activity change, negative = inhibition, hits mostly inhibitors;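 also: plate controls were vehicle for no effect and reference inhibitor for full effect; nearly all actives have a fitted effect of over 55% in size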
Target sequence (P08659 whole entry, looked up): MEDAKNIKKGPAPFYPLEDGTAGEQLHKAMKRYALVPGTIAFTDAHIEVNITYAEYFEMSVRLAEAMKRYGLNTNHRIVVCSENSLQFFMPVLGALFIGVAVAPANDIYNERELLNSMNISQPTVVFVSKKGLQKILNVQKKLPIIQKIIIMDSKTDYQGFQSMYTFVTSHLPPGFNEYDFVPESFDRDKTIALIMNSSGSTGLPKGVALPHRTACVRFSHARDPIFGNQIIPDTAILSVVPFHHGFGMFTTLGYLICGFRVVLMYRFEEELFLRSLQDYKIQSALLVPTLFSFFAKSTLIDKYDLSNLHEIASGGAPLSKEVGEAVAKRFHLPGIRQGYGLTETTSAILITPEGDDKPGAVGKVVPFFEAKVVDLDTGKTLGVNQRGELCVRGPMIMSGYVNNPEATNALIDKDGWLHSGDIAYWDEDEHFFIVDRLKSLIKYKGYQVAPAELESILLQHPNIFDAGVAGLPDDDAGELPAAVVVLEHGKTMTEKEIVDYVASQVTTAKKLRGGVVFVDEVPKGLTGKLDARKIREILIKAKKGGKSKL
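Purified P. pyralis luciferase (10nM final) with 10uM D-luciferin and 10uM ATP (Km levels) in 50mM Tris acetate pH 7.5, 10mM Mg acetate, 0.01% Tween-20, 0.05% BSA; qHTS 6-point titration, ~60 µM downward; luminescence read.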
The depositor's hits bear a star; ? = inconclusive; nt = no result shown; [ ] = dose if it differs, or a comment. Rows were chosen to be rich in hits. Some 9.2% of all compounds tested hit in one or more screens of this group. Calls follow the shape of the dose curve; as a rule, active = well fitted curve in the direction sought with a large enough effect; inconclusive = small, poorly fitted or top-dose-only effect, or another doubt; inactive = no such curve, though single readings can be large; an effect the other way counts as inactive or inconclusive. Potency is read from the fitted curve at half-maximal effect.

SMILES | NPC1 promoter act | SMN2 splice up | Rab9 promoter act | ELG1 repair inh | ELG1 genotox | FLuc modulator
Cc1ccc(NC(=O)Nc2ccc(Cl)cc2)c(Br)c1 | 22% | ? | ? | ? | ? | -21%
CCOCc1c(C(=O)Nc2ccc3nc(N4CCOCC4)sc3c2)oc2ccccc12 | 0% | nt | 3% | 12µM* | -13% | nt
CCC(=O)Nc1c(-c2ccc3ccccc3c2)nc2ccccn12 | 17% | nt | ? | ? | 11% | 3.8µM*
O=[N+]([O-])c1ccc(/C=N/n2c(C3CCCCC3)n[nH]c2=S)cc1 | 1% | 26% | -1% | 29% | 2% | 2%
Cc1ccc(N2CC(NC(=O)c3ccc(Br)o3)CC2=O)cc1C (stereo unspecified) | nt | nt | nt | nt | nt | -8%
CC1CN(c2ncnc3c2cnn3-c2ccc(Cl)cc2)CC(C)O1 (stereo unspecified) | 1.1µM* | ? | 1µM* | ? | 2.1µM* | 3µM*
C/C(=N/NC(=O)c1ccc(Cl)s1)c1cccnc1 | 7% | nt | 3% | 6% | 11% | 0%
Cc1ccc(N2CC(C(=O)N/N=C/c3c(F)cccc3Cl)CC2=O)cc1 (stereo unspecified) | -1% | nt | 1% | 9.2µM* | 3% | 0%
CCCN(CCC)CCCNC(=S)Nc1ccc2nc3n(c(=O)c2c1)CCCCC3 | -5% | 5% | -9% | 16% | -1% | 6%
CCc1cc(C(=O)Nc2cnn(Cc3ccccc3C)c2)no1 | nt | 18µM* | nt | nt | nt | 24µM*
C/C(=N\NC(=O)c1ccccn1)c1ccc(Cl)cc1 | 0.79µM* | nt | 0.56µM* | ? | ? | 2.4µM*
CC(C)CC(=O)Nc1ccc2oc(-c3ccncc3)nc2c1 | ? | 4% | ? | ? | 14% | 15µM*
COc1ccc(OC)c(NC(=O)c2ccc(-c3csc(C)n3)cc2)c1 | 25% | nt | 25% | ? | 7% | 5.4µM*
Cc1noc(-c2ccc(N3CCC(C)CC3)c([N+](=O)[O-])c2)n1 | nt | nt | nt | nt | nt | 8.5µM*
COc1ccc(-c2nc(-c3ccccc3)c(NC(C)(C)C)o2)cc1 | nt | -7% | nt | nt | nt | nt
Cc1cccc(CSc2cn(CC(=O)N3CCCC3)c3ccccc23)c1 | nt | nt | nt | nt | nt | 15µM*
COc1ccccc1C(=O)N/C(=C\c1cn(S(=O)(=O)N(C)C)c2ccccc12)C(=O)NCCCN1CCOCC1 | -4% | nt | -2% | 2% | -4% | -3%
Cn1c(=O)c(=O)n(C)c2cc(S(=O)(=O)N3CCC(Cc4ccccc4)CC3)ccc21 | -4% | 19% | 5% | 3% | 1% | 8%
O=C(Nc1ccsc1C(=O)NC1CCCCC1)c1ccc(F)cc1 | -4% | -16% | -3% | -3% | 10% | -10%
COc1ccc(OC)c(NC(=O)Nc2cccc3ccccc23)c1 | -2% | -17% | -2% | -20% | 6% | 4%
Cc1ccc(N2C(=O)CS(=O)C(c3ccccc3)C2=O)cc1C (stereo unspecified) | 4% | -3% | 11% | 13% | 13% | 12µM*
Cc1ccc(C(=O)Nc2cccc(C(=O)N/N=C/c3ccc(F)cc3)c2)cc1 | 2.2µM* | nt | 1.4µM* | ? | 15% | 2.4µM*
Cn1c(CNC(=O)CNS(=O)(=O)c2ccc(Cl)cc2)cc(=O)n(C)c1=O | -4% | nt | -5% | 24% | 0% | 1%
N#C/C(=C(/O)c1cc2ccccc2o1)c1nc2ccccc2s1 | 3.2µM* | nt | ? | 18% | 3% | 6.7µM*
Cc1cc2oc(C(=O)Nc3ccc(S(N)(=O)=O)cc3)cc(=O)c2cc1C | nt | -28% | nt | nt | nt | -2%
SMILES | NPC1 promoter act | SMN2 splice up | Rab9 promoter act | ELG1 repair inh | ELG1 genotox | FLuc modulator
COc1ccc(/C=C/C(=O)c2ccc(Cl)s2)cc1O | -5% | -12% | 6% | ? | ? | 1.1µM*
Nc1nc2sc3c(c2c(=O)s1)CCCC3 | 29% | ? | ? | ? | 16µM* | 11µM*
Cc1ccc(C(=O)COC(=O)c2cc(-c3ccc(Cl)cc3)nc3ccccc23)cc1 | nt | 3% | nt | nt | nt | -10%
O=C(CN1C(=O)c2ccccc2C1=O)c1ccc(F)cc1 | 13% | nt | 18% | ? | 5% | ?
O=C(Nc1ccc(Nc2ccccc2)cc1)c1ccc(Br)o1 | 30% | 7% | ? | ? | 13% | 19µM*
COc1ccc(-n2cnc3cc(NC(=O)c4ccco4)ccc32)cc1 | 4% | -16% | 2% | 20% | 15% | 13µM*
O=C(Cc1cn2ccsc2n1)OCc1ccccc1 | 8% | 23% | 15% | ? | ? | -28%
Cc1cccc(C)c1NC(=O)CNC(=O)C(Cc1ccccc1)NC(=O)c1ccccc1 (stereo unspecified) | -3% | nt | 0% | 2% | 1% | 3%
O=C(Nc1ccccc1)c1cccc(N2CCCS2(=O)=O)c1 | nt | nt | nt | nt | nt | -16%
CCOC(=O)CSc1nnc(-c2ccc(Cl)cc2Cl)o1 | 1% | -1% | -2% | 20% | 9% | 8.5µM*
O=c1cnc2ccccc2n1Cc1ccc(Br)cc1 | 6% | nt | 19% | 5% | 6% | 27µM*
Cc1nonc1OCCn1c([N+](=O)[O-])cnc1C | -8% | 11% | -3% | 12% | 0% | -3%

Bioassay records (PubChem BioAssay)
